The values below come from PubChem BioAssay (Tox21).

A short description of assay [1]: qHTS assay for small molecules that induce genotoxicity in human embryonic kidney cells expressing luciferase-tagged ATAD5 (AID 651632). Further: nearly all actives have a fitted effect of over 15% in size. The gist of the method:
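Concentration-response screen for ATAD5 upregulation in HEK293T luciferase reporter cells; 16 hr treatment at 37C, then luminescence after 30 min with Amplite at room temperature.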
On the technique in general: In qHTS, concentration-response curves come from the screen itself.

Assay [2] in a line: qHTS assay for small molecule agonists of the p53 signaling pathway - cell viability (AID 651633; calls by dose curve; further: nearly all actives have a fitted effect of over 30% in size; further: potency means the concentration at half of the fitted maximal effect). The gist of the method: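 p53RE-bla cells, seeded at 4,000 per well and rested 5 h at 37 C/5% CO2, received compounds in DMSO for 16 h at 37 C. CellTiter-Glo was then added, and luminescence was read after 30 min at room temperature to gauge cytotoxicity.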
A short description of assay [3]: qHTS assay for small molecules that induce genotoxicity in human embryonic kidney cells expressing luciferase-tagged ATAD5 - cell viability (AID 651634; calls by dose curve; further: nearly all actives have a fitted effect of over 25% in size; further: potency means the concentration at half of the fitted maximal effect). The gist of the method:
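15.5 hr compound or vehicle exposure of HEK293T cells expressing luciferase-tagged ATAD5 at 37C; live-cell protease activity is read by fluorescence after 30 min of CellTiter-Fluor.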

A short description of assay [4]: qHTS assay to test for compound auto fluorescence at 590 nm (red) in HepG2 cells (AID 720674). A digest of the protocol: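 Compound auto-fluorescence is scored relative to Rose Bengal sodium, measured at 540/590 nm in live HepG2 cultures after 1 hr compound contact (37 C, 5% CO2).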
A short description of assay [5]: qHTS assay to test for compound auto fluorescence at 535 nm (green) in HepG2 cells (AID 720675).
The nature of assay [6]: qHTS assay to test for compound auto fluorescence at 460 nm (blue) in HEK293 cells (AID 720678). A digest of the protocol:
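Cells were seeded and left to adhere for 4-5 hr at 37C. Compounds were then pin-transferred. After an overnight incubation at 37C under 5% CO2, intrinsic fluorescence at 405/460 nm was measured and referenced to triamterene.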

A short description of assay [7]: qHTS assay to test for compound auto fluorescence at 590 nm (red) in HEK293 cells (AID 720679). The gist of the method: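 Each well held 2,000 HEK293 cells in medium containing 10% dialyzed FBS. Following 4-5 hr attachment at 37C, 23 nL test compound or DMSO was added; plates sat overnight, and red fluorescence (540/590nm) was recorded.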
Assay [8] is described as follows: qHTS assay to test for compound auto fluorescence at 535 nm (green) in HEK293 cells (AID 720680).
Assay [9] in a line: qHTS assay to test for compound auto fluorescence at 460 nm (blue) in HEK293 cell free culture (AID 720681). A digest of the protocol:
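Test compounds were pinned into cell-free culture medium (DMEM with 10% FBS) and fluorescence was read directly at Ex/Em 405/460 nm. Signals were expressed as fluorescence equivalents of triamterene, with DMSO vehicle as control.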

The nature of assay [10]: qHTS assay to test for compound auto fluorescence at 535 nm (green) in HEK293 cell free culture (AID 720682). A digest of the protocol:
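Compounds were pin-transferred into cell-free DMEM with 10% FBS, and green fluorescence was read at excitation 485 nm and emission 535 nm. Intensities were expressed as fluorescein-equivalent values.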

A short description of assay [11]: qHTS assay to test for compound auto fluorescence at 590 nm (red) in HEK293 cell free culture (AID 720683). The gist of the method: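 Tox21 10K library compounds were pinned into cell-free DMEM with 10% FBS and fluorescence was read at excitation 540 nm. Activity is expressed as Rose Bengal sodium equivalency.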
Assay [12] is described as follows: qHTS assay to test for compound auto fluorescence at 590 nm (red) in HepG2 cell free culture (AID 720684). A digest of the protocol:
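Ex 540 / Em 590 nm read of compound in cell-free MEM (10% FBS). Rose Bengal sodium reference.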

Assay [13] is described as follows: qHTS assay to test for compound auto fluorescence at 460 nm (blue) in HepG2 cell free culture (AID 720685). The gist of the method: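 Cell-free plates of MEM plus 10% FBS received 23 nL compound or DMSO vehicle; blue-channel (405/460 nm) intensity scored against triamterene as reference fluorophore.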
Assay [14] can be described thus: qHTS assay to test for compound auto fluorescence at 535 nm (green) in HepG2 cell free culture (AID 720686).
Assay [15] in a line: qHTS assay to test for compound auto fluorescence at 460 nm (blue) in HepG2 cells (AID 720687). A digest of the protocol: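 Cells (2,000/well in MEM with 10% FBS) attached overnight at 37 C, then were exposed to compound or DMSO for 1 hr at 37 C, 5% CO2. Fluorescence read at Ex/Em 405/460 nm, expressed as triamterene-equivalent signal.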
The target of assay [16] is Glucocorticoid receptor (Homo sapiens) (UniProt P04150). Kind of assay: qHTS assay to identify small molecule agonists of the glucocorticoid receptor (GR) signaling pathway (AID 720691; active means well fitted activation curve with a large enough effect in the signal ratio in the repeat runs, not every such curve was filed as active; the % refers to the signal ratio). A digest of the protocol: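 Measures GR pathway activation through a GRE-beta-lactamase reporter stably integrated in HeLa cells, with 18 h compound treatment at 37 C and fluorescence detection using a FRET substrate.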

The target is the same in assay [17]. Kind of assay: qHTS assay to identify small molecule antagonists of the glucocorticoid receptor (GR) signaling pathway (AID 720692; active means well fitted inhibition curve with a large enough effect in the signal ratio in the repeat runs, not every such curve was filed as active; the % refers to the signal ratio; further: potency means the concentration at half of the fitted maximal effect). The gist of the method: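 Tox21 10K library screened in concentration-response for blockade of dexamethasone (5 nM final)-induced GRE-bla reporter activity in HeLa cells; 18 h treatment, fluorescence read.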
Assay [18] can be described thus: qHTS assay for small molecule disruptors of the mitochondrial membrane potential - cell viability (AID 720634; calls by dose curve;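 further: human HepG2 liver cancer cells; series mostly up to about 83 µM; nearly all actives have a fitted effect of over 20% in size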). The gist of the method: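 In this qHTS format, HepG2 cells plated overnight were pinned with compound, incubated 1 hr, and assayed for ATP luminescence with CellTiter-Glo after m-MPI dye addition.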

Molecules are shown by their SMILES. Values without a mark were called inactive. Records with an inconclusive call do not appear. Activity calls are given as the source filed them. Unless noted, the call rests on the fitted dose curve; in most records, active means well fitted curve in the direction sought with a large enough effect in the repeat runs; inconclusive means weak or mixed curves; inactive means no such curve, though single readings can be large; an effect the other way counts as inactive or inconclusive.

Glucocorticoid receptor (Homo sapiens), sequence (P04150 whole entry, looked up): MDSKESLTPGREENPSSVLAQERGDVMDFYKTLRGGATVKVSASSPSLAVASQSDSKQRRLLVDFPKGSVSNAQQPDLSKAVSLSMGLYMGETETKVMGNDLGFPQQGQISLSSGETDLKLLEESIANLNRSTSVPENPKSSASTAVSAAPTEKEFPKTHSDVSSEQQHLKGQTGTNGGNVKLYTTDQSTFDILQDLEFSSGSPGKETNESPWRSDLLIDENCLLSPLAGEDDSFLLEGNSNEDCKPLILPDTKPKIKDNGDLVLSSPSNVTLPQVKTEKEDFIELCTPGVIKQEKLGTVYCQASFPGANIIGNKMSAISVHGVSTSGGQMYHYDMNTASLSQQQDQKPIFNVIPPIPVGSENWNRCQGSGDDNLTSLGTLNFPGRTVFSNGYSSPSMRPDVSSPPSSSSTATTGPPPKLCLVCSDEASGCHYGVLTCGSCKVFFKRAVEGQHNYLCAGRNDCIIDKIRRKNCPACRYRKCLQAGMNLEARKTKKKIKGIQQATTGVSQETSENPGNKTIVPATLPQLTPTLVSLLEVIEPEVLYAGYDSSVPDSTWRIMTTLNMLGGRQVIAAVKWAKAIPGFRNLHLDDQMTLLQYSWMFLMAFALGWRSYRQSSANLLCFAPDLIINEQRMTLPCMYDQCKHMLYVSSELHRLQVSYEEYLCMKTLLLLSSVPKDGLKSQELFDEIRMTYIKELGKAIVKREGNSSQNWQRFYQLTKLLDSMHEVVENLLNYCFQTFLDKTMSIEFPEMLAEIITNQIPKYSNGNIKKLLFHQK

Regarding `O=C(NC(=O)c1c(F)cccc1F)Nc1cc(Cl)c(Oc2ncc(C(F)(F)F)cc2Cl)c(Cl)c1`, the Potency entry in assay [1] and in assay [3] was “inactive” in each case. Further, in assay [2], the Potency is 7.37 µM (active). Besides, the result in [4], in [5], in assay [6], in assay [7], in assay [8] and in assay [9] was inactive. For the same molecule, the call in assay [10], in assay [11], in assay [12], in assay [13], in assay [14] and in assay [15] was inactive. Also, the outcome in assay [16] was inactive.
For the molecule `CC(C)N(C(=O)COc1nnc(C(F)(F)F)s1)c1ccc(F)cc1`, the Potency result in assay [1], in [2] and in assay [3] was “inactive” throughout. Also, the molecule was called inactive in assay [4], in assay [5], in [6], in assay [7], in assay [8] and in [9]. The outcome in [10], in assay [11], in [12], in [13], in assay [14] and in [15] was inactive. Besides, the Potency in assay [17] is 49 µM (active).
Regarding `COC(C)(C)CCC[C@H](C)C/C=C/C(C)=C/C(=O)OC(C)C`, the Potency entry in assay [1] and in [3] was “inactive” in each case. For the same molecule, in assay [2], the Potency is 61.1 µM (active). In addition, the outcome in [4], in assay [5], in assay [6], in [7], in [8] and in [9] was inactive. Moreover, the outcome in assay [10], in [11], in assay [12], in assay [13], in assay [14] and in [15] was inactive.
For the molecule `CCOC(=O)COc1cc(-c2nn(C)c(OC(F)F)c2Cl)c(F)cc1Cl`, the Potency result in assay [1], in [2], in assay [3], in assay [18] and in assay [17] was “inactive” in each case. Besides, the result in assay [4], in assay [5], in [7], in [8], in assay [9] and in assay [10] was inactive. Further, the result in assay [11], in assay [12], in assay [13], in [14], in [15] and in assay [16] was inactive.
Regarding `O=C(O)CC(Cl)C(=O)O` (stereo unspecified), the Potency entry in assay [1], in assay [2], in [3] and in assay [17] was “inactive” each time. For the same molecule, the molecule was classed as inactive in assay [4], in assay [5], in assay [6], in assay [7], in [8] and in assay [9]. In addition, the call in assay [10], in [11], in [12], in [13], in [14] and in assay [15] was inactive. The molecule was called inactive in assay [16].
As to `N#CCC#N`, the Potency result in assay [1], in assay [2], in assay [3], in [18] and in [17] was “inactive” throughout. For the same molecule, the molecule was called inactive in assay [4], in assay [5], in assay [6], in [7], in assay [8] and in assay [9]. The call in [10], in assay [11], in [12], in assay [13], in assay [14] and in assay [15] was inactive.
`O=[Se]=O`: the Potency result in assay [1], in assay [2] and in [17] was “inactive” each time. Moreover, in assay [3], the Potency was 0.764 µM (active). Besides, the molecule was classed as inactive in [4], in [5], in [6], in assay [7], in assay [8] and in [9]. In addition, the call in assay [10], in assay [11], in [12], in [13], in [14] and in assay [15] was inactive.
`O=S(=O)(O)C(F)(F)C(F)(F)C(F)(F)C(F)(F)F`: the Potency result in assay [1], in assay [2], in assay [3], in assay [18] and in assay [17] was “inactive” each time. Besides, the call in assay [4], in assay [5], in assay [6], in [7], in [8] and in assay [9] was inactive. For the same molecule, the result in assay [10], in [11], in assay [12], in [13], in assay [14] and in assay [15] was inactive.
